Results from PubChem BioAssay AID1159580 (chemical genetic matrix, 2015).
Out of some 5,500 compounds screened, about 2,000 (36%) were called active. Roughly 18% stayed inconclusive and do not appear here. Rule as the data show it: active = normalized growth mostly below about 0.91 (no sharp cut-off); inconclusive = no clear call, values can overlap the other calls; inactive = mostly above about 0.92. The list shows a part of the results.

Experiment: chemical genetic growth profiling, strain panel (AID 1159580);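 also: tested at 20 µM; growth read once vehicle control cultures reached saturation at 30 °C; 1 = growth at the plate median or of vehicle wells; lower values mean less growth of the strain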
Conditions: S. cerevisiae deletion strains, growth OD

Measured: normalized growth

CC[C@H]1OC(=O)C[C@@H](O)[C@H](C)[C@@H](O[C@@H]2O[C@H](C)[C@@H](O[C@H]3C[C@@](C)(O)[C@@H](O)[C@H](C)O3)[C@H](N(C)C)[C@H]2O)[C@@H](CC=O)C[C@@H](C)C(=O)/C=C/C(C)=C/[C@@H]1CO[C@@H]1O[C@H](C)[C@@H](O)[C@@H](OC)[C@H]1OC
inactive: locus YAL021C, strain ccr4, active compounds read low 1.01 | locus YAL026C, strain drs2, active compounds read low 0.986 | locus YAL030W, strain snc1, active compounds read low 0.997 | locus YBL061C, strain skt5, active compounds read low 0.986 | locus YBR009C, strain hhf1, active compounds read low 1 | locus YBR023C, strain chs3, active compounds read low 0.988 | locus YBR171W, strain sec66, active compounds read low 0.987 | locus YBR231C, strain swc5, active compounds read low 0.989 | locus YBR279W, strain paf1, active compounds read low 0.994 | locus YCL011C, strain gbp2, active compounds read low 0.995 | locus YCL016C, strain dcc1, active compounds read low 1 | locus YCL061C, strain MRC1, active compounds read low 1.01 | locus YCL069W, strain vba3, active compounds read low 0.992 | locus YCR088W, strain abp1, active compounds read low 1 | locus YDL005C, strain med2, active compounds read low 0.986 | locus YDL040C, strain nat1, active compounds read low 0.99 | locus YDR001C, strain nth1, active compounds read low 0.997 | locus YDR069C, strain doa4, active compounds read low 0.995 | locus YDR137W, strain rgp1, active compounds read low 1.03 | locus YDR159W, strain sac3, active compounds read low 0.971 | locus YDR195W, strain ref2 0.975 | locus YDR297W, strain sur2, active compounds read low 0.995 | locus YDR334W, strain swr1, active compounds read low 0.994 | locus YDR335W, strain msn5, active compounds read low 0.98 | locus YDR392W, strain spt3, active compounds read low 1.02 | locus YEL003W, strain gim4, active compounds read low 0.992 | locus YEL037C, strain rad23, active compounds read low 0.99 | locus YEL061C, strain CIN8 (second series), active compounds read low 0.992 | locus YER015W, strain faa2, active compounds read low 0.99 | locus YER016W, strain bim1, active compounds read low 0.991 | locus YER111C, strain swi4, active compounds read low 0.98 | locus YER155C, strain BEM2 (second series), active compounds read low 0.993 | locus YFR010W, strain ubp6, active compounds read low 0.988 | locus YGL167C, strain pmr1, active compounds read low 0.986 | locus YGL173C, strain kem1, active compounds read low 0.986 | locus YGL227W, strain vid30, active compounds read low 0.988 | locus YGL240W, strain doc1, active compounds read low 0.992 | locus YGL253W, strain hxk2, active compounds read low 0.98 | locus YHR013C, strain ard1, active compounds read low 0.985 | locus YHR027C, strain rpn1, active compounds read low 0.995 | locus YHR030C, strain SLT2, active compounds read low 0.953 | locus YHR079C, strain IRE1, active compounds read low 0.948 | locus YHR142W, strain chs7, active compounds read low 0.965 | locus YJL092W, strain hpr5, active compounds read low 0.986 | locus YJL095W, strain BCK1 (second series), active compounds read low 0.991 | locus YJL095W, strain BCK1, active compounds read low 0.962 | locus YJL115W, strain asf1, active compounds read low 0.983 | locus YJL129C, strain trk1, active compounds read low 0.971 | locus YJL154C, strain vps35, active compounds read low 0.994 | locus YJL164C, strain tpk1, active compounds read low 0.998 | locus YJL166W, strain qcr8, active compounds read low 0.991 | locus YJL187C, strain SWE1, active compounds read low 0.995 | locus YJR066W, strain TOR1, active compounds read low 0.918 | locus YKL160W, strain elf1, active compounds read low 0.993 | locus YKR026C, strain gcn3, active compounds read low 0.991 | locus YKR091W, strain srl3, active compounds read low 0.989 | locus YLL001W, strain dnm1, active compounds read low 0.977 | locus YLL026W, active compounds read low 0.995 | locus YLL041C, strain sdh2, active compounds read low 0.992 | locus YLR027C, strain aat2, active compounds read low 0.998 | locus YLR113W, strain HOG1, active compounds read low 0.954 | locus YLR221C, strain rsa3, active compounds read low 1 | locus YLR258W, strain gsy2, active compounds read low 0.995 | locus YLR262C, strain YPT6 (second series), active compounds read low 0.989 | locus YLR320W, strain mms22, active compounds read low 0.994 | locus YLR342W, strain FKS1, active compounds read low 0.984 | locus YLR357W, strain rsc2, active compounds read low 0.994 | locus YLR370C, strain arc18, active compounds read low 0.986 | locus YLR384C, strain iki3, active compounds read low 0.991 | locus YML120C, strain ndi1, active compounds read low 1 | locus YMR058W, strain fet3, active compounds read low 1 | locus YMR125W, strain sto1, active compounds read low 0.983 | locus YMR129W, active compounds read low 0.997 | locus YMR205C, strain PFK2, active compounds read low 0.986 | locus YMR231W, strain pep5, active compounds read low 0.999 | locus YNL071W, strain lat1, active compounds read low 0.993 | locus YNL183C, strain NPR1, active compounds read low 0.922 | locus YNL209W, strain ssb2, active compounds read low 0.993 | locus YNL248C, strain rpa49, active compounds read low 0.988 | locus YNL322C, strain KRE1 (second series), active compounds read low 0.985 | locus YNR049C, strain mso1, active compounds read low 0.99 | locus YOR001W, strain rrp6, active compounds read low 0.993 | locus YOR070C, strain gyp1, active compounds read low 0.996 | locus YOR080W, strain dia2, active compounds read low 0.977 | locus YOR083W, strain WHI5, active compounds read low 0.997 | locus YOR106W, strain vam3, active compounds read low 0.993 | locus YOR231W, strain MKK1, active compounds read low 0.97 | locus YOR265W, strain rbl2, active compounds read low 0.994 | locus YOR270C, strain vph1, active compounds read low 0.895 | locus YOR290C, strain snf2, active compounds read low 1.01 | locus YPL051W, strain arl3, active compounds read low 1 | locus YPL078C, strain atp4, active compounds read low 0.974 | locus YPL106C, strain sse1, active compounds read low 1 | locus YPL240C, strain hsp82, active compounds read low 1 | locus YPL256C, strain CLN2, active compounds read low 0.955

C[C@H](NC(=O)/C(C#N)=C/c1ccc(O)c(O)c1)c1ccccc1
inactive: locus YAL013W, strain DEP1, active compounds read low 0.985 | locus YAL040C, strain CLN3, active compounds read low 1.04 | locus YCL061C, strain MRC1 (second series), active compounds read low 0.961 | locus YDR150W, strain NUM1, active compounds read low 0.936 | locus YDR363W, strain ESC2, active compounds read low 0.992 | locus YER002W, strain NOP16, active compounds read low 0.985 | locus YGR229C, strain SMI1, active compounds read low 0.93 | locus YJR075W, strain HOC1, active compounds read low 0.961 | locus YMR263W, strain SAP30, active compounds read low 1 | locus YMR307W, strain GAS1, active compounds read low 1.02 | locus YNL153C, strain GIM3, active compounds read low 0.978 | locus YNL175C, strain NOP13, active compounds read low 0.991 | locus YNL197C, strain WHI3, active compounds read low 0.987 | locus YNL224C, strain SQS1, active compounds read low 1 | locus YOR083W, strain WHI5 (second series), active compounds read low 0.968 | locus YPL055C, strain LGE1, active compounds read low 0.924
